Growth data for 39 compounds are collected here from PubChem BioAssay (NCI).

Compounds without any hit were thinned out: in the full panel of roughly 83,000, 20% have a hit.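 Negative percent growth values reflect cell death: -40 means 40% of the cells present at the start died, and -100 means all died.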 Values without a mark were called inactive. The source made the active and inactive calls. How the source made its calls: active means growth percent below 10; inactive means the rest.

The test system of the first test is 786-0 renal. The experiment in a line: NCI-60 one-dose screen, 48 h (100 = growth as untreated, 0 = no growth, -100 = all killed). The settings on record: 10 µM unless noted.
Take `CCCSC1=NC2C(N(CC)C(=O)N2CC)N1/N=C/C=C/c1ccccc1[N+](=O)[O-]` (stereo not drawn): the growth is 33.4%.

As to `COC(=O)C1=Nc2ccc(F)cc2/C1=C/c1sc(=S)[nH]c1O`, the growth was 9.99% (active).

As to `O=C1c2cc(Br)ccc2Oc2cc([N+](=O)[O-])ccc2N1c1ccc(I)cc1F`, the growth was 104%.

Take `COc1cccc(-c2nn(C)c3sc(C(=O)NCCN4CCN(c5ccccc5F)CC4)cc23)c1`: the growth was 57.6%.

For `O=S(=O)(c1ccccc1)n1cc2c(c1-c1ccccc1)CCc1sc(Nc3ccccc3)nc1-2`, the growth was 89.7%.

Consider `CN1CCN(Cc2ccc(NC(=O)c3cncc(C#Cc4nc(N)nc5[nH]ncc45)c3)cc2C(F)(F)F)CC1`, for which the growth is 111%.

`Clc1ccc(-c2nnc(COc3ccc(C4=NNC(c5ccco5)C4)cc3)o2)cc1` (stereo not drawn): the growth is 89.5%.

For `CC(=O)c1ccc(Cc2ccc(C(C)=O)s2)s1`, the growth is 102%.

Take `CCOC(=O)c1cnc2ccc(Cl)cc2c1NCCCN(C)C`: the growth is 8.14% (active).

Consider `CCN1C(=O)N(CC)C2C1NN=c1s/c(=C3\C(=O)N(CC(C)(C)C)c4ccccc43)c(=O)n12` (stereo not drawn), for which the growth is 39.9%.

For `CC(=O)c1ccc2oc(=O)n(Cc3ccc(C#N)cc3)c(=O)c2c1`, the growth was 103%.

In the case of `O=C1/C(=C/c2cccc(O)c2)COc2ccc(O)cc21`, the growth is 82.1%.

Turning to `O=C(Nc1nc2c(s1)CCc1c-2c(Br)n(Cc2ccccc2)c1Br)c1ccccc1`, the growth is 56.7%.

Regarding `Nc1n[nH]c2ccc([C@@H]3Nc4ccc5[nH]ncc5c4[C@H]4[C@H]5CCC(C5)[C@H]43)cc12`, the growth is 24.1%.

As to `CN(C)c1ccc(/C=C/c2ccnc3c(O)cccc23)cc1`, the growth was -10.5% (active).

For the compound `CCOC(=O)c1cc2c(n1Cc1cccc(OC)c1)-c1oncc1CCC2`, the growth was 51.7%.

As to `Cn1nc(C(C)(C)C)cc1NC(=O)Cc1ccc(/C=C2\C(=O)Nc3ccccc32)cc1`, the growth is 72.1%.

As to `Cc1c(C(=O)OCCO)cc(-c2ccc(Cl)cc2)n1-c1ccc(Cl)cc1Cl`, the growth is 94.1%.

For the compound `CCC1=C[C@]2(C3CC(=O)N(c4ccccc4)C3=O)CC(C(C)(C)C)C[C@@H]2[C@@H]2C(=O)N(c3ccccc3)C(=O)[C@H]12` (stereo partly drawn), the growth was 83.8%.

Regarding `Nc1ccc(-c2nn3c(CCC(=O)c4nc5ncccc5[nH]4)nnc3s2)c(O)c1`, the growth was 99.2%.

Consider `CCCCCCc1cc2cc(-c3nc4ccccc4[nH]3)c(=Nc3ccccc3C)oc2cc1O`, for which the growth was 46.8%.

For `COc1ccc(OC)c(N(CCN2C(=O)c3ccccc3C2=O)C(=O)CCl)c1`, the growth is 38.6%.

`COc1ccc(C)c2sc(N(Cc3cccnc3)C(=O)c3ccc(C#N)cc3)nc12`: the growth was -12.2% (active).

Regarding `O=C(/C=C/c1ccccn1)c1ccc(OCc2nnc(-c3ccc(Cl)cc3)o2)cc1`, the growth was -49.9% (active).

For `COc1ccc(C2C3=C(COC3=O)N(CCO)c3cc4c(cc32)CCC4)cc1` (stereo not drawn), the growth is 54.8%.

Consider `CN(C)/C=C1\SC(=Nc2ccc(Cl)cc2)NC1=O`, for which the growth is 99.8%.

Regarding `c1ccc(CNc2nc(Nc3ccccc3)nc3ccccc23)cc1`, the growth is 38.5%.

For the compound `COc1ccc2c(c1)C=C1CSCC3=Cc4cc(OC)ccc4OC13O2`, the growth is 38.6%.

As for `COc1ccc(C(O)(CCC(C)C)C(CN2CCOCC2)c2ccc(Cl)cc2)cc1` (stereo not drawn), the growth is 73.3%.

As to `COC(=O)[C@H]1CCCN1C(=O)[C@H]1CCCN1C(=O)[C@H](Cc1c[nH]c2ccccc12)NC(=S)Nc1cc(C(F)(F)F)cc(C(F)(F)F)c1`, the growth is 58.3%.

In the case of `CCn1c(Cc2ccccc2Nc2c(Cl)cccc2Cl)nnc1SCC(=O)NN1C(=O)/C(=C/c2cccc(OC)c2OC)SC1=S`, the growth was 104%.

`CCCC(c1nnnn1C1CCCCC1)N1CCN(C(=O)c2ccco2)CC1` (stereo not drawn): the growth was 74.9%.

For the compound `C1=CC2(C=C1)OC21CCC2(C=CC3(C2)OC3C2CCCCC2)CC1` (stereo not drawn), the growth was 100%.

As for `O=C(NC1CCN(Cc2ccccc2)CC1)c1cc(C(=O)NC2CCN(Cc3ccccc3)CC2)cc(C(=O)NC2CCN(Cc3ccccc3)CC2)c1`, the growth was 100%.

For the compound `COc1cc(-c2c3c(c(Br)n2Cc2ccccc2)-c2nc(N)sc2CC3)cc(OC)c1OC`, the growth was 86%.

Take `NC(CCc1nc2ccccc2c(=O)[nH]1)C(=O)O` (stereo not drawn): the growth was 101%.

As to `Nc1no[n+]([O-])c1-c1nnc2c(n1)-c1ccccc1C2=O`, the growth was 97.2%.

On to `CCOc1ccc(-c2nonc2NC(=O)c2cccc(C)c2)cc1OCC`, for which the growth is 73.9%.

Regarding `Cc1ccc(OCCCCCCNCCO)c(C)c1`, the growth is 11.3%.

In another test the test system is COLO 205 colon. The test is described as above. The settings on record: 10 µM unless noted.
With `CCCSC1=NC2C(N(CC)C(=O)N2CC)N1/N=C/C=C/c1ccccc1[N+](=O)[O-]` (stereo not drawn), the growth was 0.744% (active).

Take `COC(=O)C1=Nc2ccc(F)cc2/C1=C/c1sc(=S)[nH]c1O`: the growth is -2.37% (active).

With `O=C1c2cc(Br)ccc2Oc2cc([N+](=O)[O-])ccc2N1c1ccc(I)cc1F`, the growth was 123%.

For the compound `COc1cccc(-c2nn(C)c3sc(C(=O)NCCN4CCN(c5ccccc5F)CC4)cc23)c1`, the growth is -78.4% (active).

Regarding `O=S(=O)(c1ccccc1)n1cc2c(c1-c1ccccc1)CCc1sc(Nc3ccccc3)nc1-2`, the growth was 103%.

Take `CN1CCN(Cc2ccc(NC(=O)c3cncc(C#Cc4nc(N)nc5[nH]ncc45)c3)cc2C(F)(F)F)CC1`: the growth was 21.6%.

Consider `Clc1ccc(-c2nnc(COc3ccc(C4=NNC(c5ccco5)C4)cc3)o2)cc1` (stereo not drawn), for which the growth is 105%.

As to `CC(=O)c1ccc(Cc2ccc(C(C)=O)s2)s1`, the growth is 119%.

As to `CCOC(=O)c1cnc2ccc(Cl)cc2c1NCCCN(C)C`, the growth is 31.4%.

For `CCN1C(=O)N(CC)C2C1NN=c1s/c(=C3\C(=O)N(CC(C)(C)C)c4ccccc43)c(=O)n12` (stereo not drawn), the growth is -38.1% (active).

On to `CC(=O)c1ccc2oc(=O)n(Cc3ccc(C#N)cc3)c(=O)c2c1`, for which the growth was 114%.

Consider `O=C1/C(=C/c2cccc(O)c2)COc2ccc(O)cc21`, for which the growth was 102%.

On to `O=C(Nc1nc2c(s1)CCc1c-2c(Br)n(Cc2ccccc2)c1Br)c1ccccc1`, for which the growth is 72.7%.

For the compound `Nc1n[nH]c2ccc([C@@H]3Nc4ccc5[nH]ncc5c4[C@H]4[C@H]5CCC(C5)[C@H]43)cc12`, the growth was 0.265% (active).

Take `CN(C)c1ccc(/C=C/c2ccnc3c(O)cccc23)cc1`: the growth was 99.7%.

As to `CCOC(=O)c1cc2c(n1Cc1cccc(OC)c1)-c1oncc1CCC2`, the growth is -17.5% (active).

Take `Cn1nc(C(C)(C)C)cc1NC(=O)Cc1ccc(/C=C2\C(=O)Nc3ccccc32)cc1`: the growth is 80.2%.

Consider `Cc1c(C(=O)OCCO)cc(-c2ccc(Cl)cc2)n1-c1ccc(Cl)cc1Cl`, for which the growth was 108%.

Regarding `CCC1=C[C@]2(C3CC(=O)N(c4ccccc4)C3=O)CC(C(C)(C)C)C[C@@H]2[C@@H]2C(=O)N(c3ccccc3)C(=O)[C@H]12` (stereo partly drawn), the growth is 93.3%.

Take `Nc1ccc(-c2nn3c(CCC(=O)c4nc5ncccc5[nH]4)nnc3s2)c(O)c1`: the growth is 99.6%.

Consider `CCCCCCc1cc2cc(-c3nc4ccccc4[nH]3)c(=Nc3ccccc3C)oc2cc1O`, for which the growth is -94.3% (active).

For the compound `COc1ccc(OC)c(N(CCN2C(=O)c3ccccc3C2=O)C(=O)CCl)c1`, the growth was 80.6%.

`COc1ccc(C)c2sc(N(Cc3cccnc3)C(=O)c3ccc(C#N)cc3)nc12`: the growth was 1.84% (active).

As to `O=C(/C=C/c1ccccn1)c1ccc(OCc2nnc(-c3ccc(Cl)cc3)o2)cc1`, the growth was -40.1% (active).

Take `COc1ccc(C2C3=C(COC3=O)N(CCO)c3cc4c(cc32)CCC4)cc1` (stereo not drawn): the growth is 52.1%.

As for `CN(C)/C=C1\SC(=Nc2ccc(Cl)cc2)NC1=O`, the growth was 119%.

`c1ccc(CNc2nc(Nc3ccccc3)nc3ccccc23)cc1`: the growth was 75.1%.

Consider `COc1ccc2c(c1)C=C1CSCC3=Cc4cc(OC)ccc4OC13O2`, for which the growth was 3.24% (active).

Regarding `COc1ccc(C(O)(CCC(C)C)C(CN2CCOCC2)c2ccc(Cl)cc2)cc1` (stereo not drawn), the growth was 76.4%.

On to `COC(=O)[C@H]1CCCN1C(=O)[C@H]1CCCN1C(=O)[C@H](Cc1c[nH]c2ccccc12)NC(=S)Nc1cc(C(F)(F)F)cc(C(F)(F)F)c1`, for which the growth is -34.8% (active).

For `CCn1c(Cc2ccccc2Nc2c(Cl)cccc2Cl)nnc1SCC(=O)NN1C(=O)/C(=C/c2cccc(OC)c2OC)SC1=S`, the growth was 112%.

As for `CCCC(c1nnnn1C1CCCCC1)N1CCN(C(=O)c2ccco2)CC1` (stereo not drawn), the growth was 73.4%.

As to `C1=CC2(C=C1)OC21CCC2(C=CC3(C2)OC3C2CCCCC2)CC1` (stereo not drawn), the growth is 120%.

Regarding `O=C(NC1CCN(Cc2ccccc2)CC1)c1cc(C(=O)NC2CCN(Cc3ccccc3)CC2)cc(C(=O)NC2CCN(Cc3ccccc3)CC2)c1`, the growth was 108%.

Consider `COc1cc(-c2c3c(c(Br)n2Cc2ccccc2)-c2nc(N)sc2CC3)cc(OC)c1OC`, for which the growth is 108%.

Turning to `NC(CCc1nc2ccccc2c(=O)[nH]1)C(=O)O` (stereo not drawn), the growth was 115%.

On to `Nc1no[n+]([O-])c1-c1nnc2c(n1)-c1ccccc1C2=O`, for which the growth is 42.1%.

Regarding `CCOc1ccc(-c2nonc2NC(=O)c2cccc(C)c2)cc1OCC`, the growth was 36.8%.

With `Cc1ccc(OCCCCCCNCCO)c(C)c1`, the growth was 1.75% (active).
